According to PubChem BioAssay AID2113 (National Center for Advancing Translational Sciences (NCATS), 2009):
Inconclusive results are not listed. Activity calls are given as the source filed them. Calls come from the whole dose curve; as a rule, active = well fitted curve in either direction with a large enough effect; inconclusive = small, poorly fitted or top-dose-only effect; inactive = no such curve, though single readings can be large or run the other way.

Target: Lysosomal alpha-glucosidase (Homo sapiens) (UniProt P10253)
Test: Confirmation of Inhibitors and Activators of Human alpha-Glucosidase From Spleen Homogenate; note: 0% is about no effect
Settings: alpha-glucosidase enzyme activity; series mostly up to 60.5 µM; activity change, both directions: at the top concentration
From the text: NIH Chemical Genomics Center [NCGC]
NIH Molecular Libraries Probe Production centers Network [MLPCN]
Assay Submitter (PI): Wei Zheng
Alpha-glucosidase is responsible for hydrolysis of terminal, non-reducing 1,4-linked alpha-D-glucose residues with release of alpha-D-glucose. It is a lysosomal hydrolase that is required for the degradation of a small percentage (1-3%) of cellular glycogen in human. Deficiency of this enzyme results in glycogen-storage disease type II (GSDII), also referred to as Pompe disease, an autosomal recessive disorder. Structurally normal glycogen is accumulated in lysosomes and cytoplasm in affected patients, primarily in muscle tissues. Excessive glycogen storage within lysosomes may interrupt normal functioning of other organelles and leads to cellular injury. In turn, this leads to enlargement and dysfunction of the entire organ involved (eg, cardiomyopathy and muscle weakness).
It has reported that the improper folding and trafficking of alpha-glucosidase resultinged from the genetic mutations may account for a significant number of Pomrope patients. […] We optimized this alpha-glucosidase assay in 1536-well plate format for identifying the novel small molecule inhibitors with the structures other than the sugar analogs in order to develop the new pharmacological chaperones. In particular, this assay is directed towards discovering compounds active in a more natural setting, tissue homogenate, that may have been missed by screens of the purified enzyme under more stringent conditions. This assay attempted to confirm hits from the primary screening.
NCGC Assay Protocol Summary:
This is a fluorogenic enzyme assay with 4-methylumbelliferyl-alpha-D-glucopyranoside as the substrate and human spleen homogenate containing alpha-glucosidase as the enzyme preparation. Upon hydrolysis of this fluorogenic substrate, the resulting product, 4-methylumbelliferone (which excites at 365 nm and emits at 440 nm) can be detected by a fluorescence plate reader. Data were normalized to the controls for basal activity (without enzyme) and 100% activity (with enzyme). The AC50 values were determined from concentration-response data modeled with the standard Hill equation.
Assay buffer: 50 mM citric acid (titrated with potassium phosphate to pH 5.0), 0.01% Tween-20 (pH 5.0 is an optimal condition for this enzyme assay)
1536-well assay protocol for the alpha-glucosidase from human spleen homogenate:
(1) Add 2 ul/well spleen homogenate (1 ug)
(2) Add 23 nL compounds in DMSO solution. The final titration was 0.5 nM to 58 uM.
(3) Add 2 ul of substrate (1 mM final)
(4) Incubate at 37 C for 40 min
(5) Add 2 ul stop solution (1M NaOH and 1M Glycine mixture, pH 10)
(6) Detect the assay plate in a ViewLux plate reader (PerkinElmer) with Ex=365 nm and Em=440nm.
Keywords: Alpha-glucosidase, Pompe Disease, pharmacological chaperone, chaperone therapy, high throughput screening, alpha-glucosidase inhibitor, MLSMR, MLSCN, NIH Roadmap, qHTS and NCGC

Structure (SMILES)	activity change, both directions	outcome
Cc1cc(/C=C2\C(=O)NC(=O)N(c3ccc(F)cc3)C2=O)c(C)n1-c1ccc(C(=O)O)cc1	-12.7% (inactive)	
COc1ccc(Cc2nccc3cc(OC)c(OC)cc23)cc1OC	-1.95% (inactive)	
CC(C)(C)c1cc(C=C(C#N)C#N)cc(C(C)(C)C)c1O	2.31% (inactive)	
Cc1cc(/C=C2/C(=O)NC(=O)N(Cc3ccco3)C2=O)c(C)n1-c1ccc(C(=O)O)cc1	-16.4% (inactive)	
C/C(O)=C(/C#N)C(=O)Nc1cc(Br)ccc1Br	-58.7% (inactive)	
O=C(O)c1ccccc1-c1c2cc(Br)c(=O)cc-2oc2[c]([Hg])c(O)c(Br)cc12	-2.07% [at 286 µM] (inactive)	
CCCCC/C=C\C/C=C\C/C=C\C/C=C\CCCC(=O)NCCCC(=O)O	-9.01% (inactive)	
O[C@H]1[C@H](O)[C@@H](O)CN2CC[C@H](O)[C@H]12		inactive
C/C=C(/C)C(=O)O[C@H]1C(C)=C2C([C@@H]1OC(=O)CCCCCCC)[C@@](C)(OC(C)=O)C[C@@H](OC(=O)CCC)[C@@]1(O)[C@H]2OC(=O)[C@@]1(C)O (stereo not given in full)	-6.96% (inactive)	
Cc1cc(C(=O)CS(=O)(=O)c2ccc(F)cc2)cc(C)c1OC(=O)N(C)C	1.6% [at 31.5 µM] (inactive)	
CC(=O)Nc1ccc(OC(=O)c2ccccc2N)cc1	6.2% [at 31.5 µM] (inactive)	
CC(=O)[O][Hg][c]1ccccc1	5.66% [at 286 µM] (inactive)	
O[C@@H]1[C@H](O)[C@H]2[C@@H](O)CCN2C[C@@H]1O	-100% [at 286 µM] (inactive)	
CCOc1ccc2cc(C#N)c(=O)oc2c1	2.73% (inactive)	
OC[C@@H]1[C@@H](O)[C@H](O)[C@H]2[C@@H](O)CCN21	-42.7% (inactive)	
